# FBPA Giardia inh – inhibitors of Giardia lamblia fructose-1,6-bisphosphate aldolase | A8B2U2 | purified Giardia FBPA | Potency, µM (highest dose often 59.6 µM), hits mostly inhibitors | 290,000 compounds, 0.71% hits | AID 2451; note: nearly all actives have a fitted effect of over 55% in size
# Target sequence (A8B2U2 whole entry, looked up): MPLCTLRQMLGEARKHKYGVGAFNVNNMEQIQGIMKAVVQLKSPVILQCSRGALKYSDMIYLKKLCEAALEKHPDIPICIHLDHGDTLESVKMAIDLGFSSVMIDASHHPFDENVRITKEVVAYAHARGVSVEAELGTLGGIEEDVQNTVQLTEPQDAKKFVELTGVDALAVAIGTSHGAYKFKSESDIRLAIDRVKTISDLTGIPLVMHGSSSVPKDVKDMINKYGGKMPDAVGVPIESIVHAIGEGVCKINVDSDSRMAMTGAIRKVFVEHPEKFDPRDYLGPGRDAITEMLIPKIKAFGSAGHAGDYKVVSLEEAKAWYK
#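 Giardia FBPA (40 nM reagent) was preincubated 10 min at RT with compound (up to 57.5 uM final), then substrate plus GAPDH/TPI/NAD/arsenate coupling system with diaphorase/resazurin was added; resorufin fluorescence (525/598 nm) was read after 20 min.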
# Shiga toxin inh – Shiga toxin inhibition; Vero cells, Shiga toxin protein synthesis inhibition reporter; 290,000 compounds, 9.2% hits; inhibition, % at 38.7 µM; in the data active = inhibition mostly above about 28%, no sharp cut-off; inactive = mostly below about 43%
# Pf growth 96h – P. falciparum growth inhibition at 96 hour, primary screen for plastid delayed-death inhibitors; P. falciparum luciferase reporter growth, 96 h; Potency, µM (highest dose often 28.7 µM), actives largely listed as inhibitors; 320,000 compounds, 6.9% hits; AID 504834
#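 Cell-based qHTS: luciferase-tagged P. falciparum in erythrocytes (2% hematocrit, 0.05% parasitemia final) incubated with compounds for 96 hours, 37 C, 5% CO2; luciferase detection reagent then added and luminescence measured.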
# Pf growth 48h – inhibits P. falciparum growth in the first generation, 48 h | 310,000 compounds, 5.9% hits | P. falciparum luciferase growth in erythrocytes, 48 h | Potency, µM (highest dose often 28.7 µM), most hits filed as inhibitors
#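 Here the parasites carry a stable luciferase gene and grow inside erythrocytes in Albumax-based RPMI medium with compound for one erythrocytic cycle. Activity is scored as loss of luminescent signal.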
# NS1 function inh – inhibitors of influenza NS1 protein function; Potency, µM (doses to about 46.1 µM); 270,000 compounds, 0.4% hits; AID 2326; calls by dose curve; note: actives are rising curves; nearly all actives have a fitted effect of over 50% in size
#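 Compounds were scored for reversing the slow growth caused by influenza A NS1 in S. cerevisiae, measured by optical density at 600 nm. Assay medium contained 2% galactose at pH 6.0; NS1-free yeast of the same strain were the positive control.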
# Cycloheximide cs – counter-screen hit for Shiga toxin inhibitors, cycloheximide; cell reporter, cycloheximide protein synthesis inhibition counterscreen; max response, %; 300,000 compounds, 12% hits; in the data active = max response mostly above about 13%, no sharp cut-off; inactive = mostly below about 14%; note: read at 38.3 µM for the half of the compounds with a filed dose
# Numbers stand for hits; – = inactive; ? = inconclusive; · = no result given; [ ] = another dose, or the depositor's remark. Shown are actives, neighbours in structure and some others; about 21% of the full set was active somewhere. Unless noted, calls come from the whole dose curve; as a rule, active = well fitted curve in the direction sought with a large enough effect; inconclusive = small, poorly fitted or top-dose-only effect, or another doubt; inactive = no such curve, though single readings can be large; an effect the other way counts as inactive or inconclusive.
SMILES,FBPA Giardia inh,Shiga toxin inh,Pf growth 96h,Pf growth 48h,NS1 function inh,Cycloheximide cs
COC(=O)C1=C(C(=O)OC)[C@@H]2Nc3ccccc3[C@@]23C[C@@H](C(=O)OC)N(S(=O)(=O)c2ccc(C)cc2)C3=N1,–[12.9 µM],·,·,·,·,·
O=C(CC(=O)c1ccccc1)Nc1ccccn1,–,76.5,?,–,–,43.2
Cc1ccnc2nc(C(=O)Nc3cc(Cl)ccc3N3CCOCC3)nn12,–,–,0.23µM,0.15µM,–,–
COc1ccc(C(O)C(CN2CCOCC2)c2ccccc2)cc1 (centres undefined),–,–,9.3µM,?,–,–
CN1CCN(c2ccc(Cl)cc2NC(=O)C2COc3ccccc3O2)CC1 (centres undefined),–,–,2.33µM,8.28µM,–,–
CCn1c(N)c(C(=O)Nc2ccccc2C(=O)OC)sc1=S,–,–,13µM,–,–,–
CCCCCC(=O)N/N=C/c1ccc(N(C)C)cc1,–,–,–,–,–,18
CCc1ccc(NC(=O)c2cnn(-c3ccccc3)c2C)cc1,–,59,–,–,–,63
COc1ccc(NC(=O)C(NS(=O)(=O)c2cccs2)C(C)C)cc1Cl (centres undefined),–,–,–,–,–,–
CC(=O)Nc1ccc(SCC(=O)c2cc(C)n(CC(F)(F)F)c2C)cc1,–,71.1,–,·,–,34.7
Cc1ccc(Sc2ncccc2C(=O)NCc2cc([N+](=O)[O-])ccc2O)cc1C,·,–,–,–,–,–
CCOC(=O)c1ccc(N=NN(C)C)cc1,–,91,–,–,–,31
Cc1cc(C)c2nc(N3C(=O)C(O)=C(C(=O)c4ccco4)C3c3ccc(O)cc3)sc2c1 (centres undefined),·,·,–,?,·,·
CCOc1ccc(-c2[nH]ncc2Oc2ccccc2OC)c(O)c1,–,–,·,8.28µM,–,–
COc1cc(Oc2nc(C(F)(F)F)nc3ccccc23)ccc1C=O,–,–,–,–,–,–
C/C(O)=C\c1nc2ccccc2oc1=O,–,47,?,?,–,25
CCC(=O)N1CCc2cc(S(=O)(=O)CCC(=O)Nc3ccc(OC)c(OC)c3)ccc21,–,–,?,–,·,–
COC(=O)C(NS(N)(=O)=O)C(C)C (centres undefined),–,–,·,·,·,–
Cc1ccc(CNC(=O)c2ccc(N3CCC4(CC3)CC(c3ccccc3)=NO4)c(NC(=O)c3ccccc3)c2)cc1,·,·,?,4.7µM,·,·
CCCc1c(O)nc(SC2CC(=O)N(c3ccc(OC)cc3)C2=O)[nH]c1=O (centres undefined),–,–,–,–,–,–
COc1cccc(C(=O)Nc2ccc3ccccc3c2)c1,–,·,–,–,–,40
N=C(N)SCc1nc(-c2ccc(Cl)cc2)no1,·,·,·,·,–,·
O=C(Cn1c(=O)n(CCc2c[nH]c3ccccc23)c(=O)c2cccnc21)Nc1ccccc1F,–,–,–,?,–,–
Cc1ccc(-c2nnn(CC(=O)N(Cc3cccs3)C(C(=O)NCC3CCCO3)c3ccco3)n2)o1 (centres undefined),–,–,–,?,–,–
COCCOC(=O)C1=C(C)N(c2ccccc2)C(=O)NC1c1cccc([N+](=O)[O-])c1 (centres undefined),–,–,–,?,–,–
SMILES,FBPA Giardia inh,Shiga toxin inh,Pf growth 96h,Pf growth 48h,NS1 function inh,Cycloheximide cs
Cc1cc(C(=O)Nc2c(C)nn(Cc3ccc(Cl)cc3)c2C)no1,–,–,?,–,·,–
COc1cccc(CNC(=O)C23CN(Cc4ccccc4)CC2C(c2ccc([N+](=O)[O-])cc2)=NO3)c1 (centres undefined),–,–,15µM,?,–,–
COc1ccc(C(=O)Cn2nnc(-c3ccccc3NC(=O)C3CCCCC3)n2)cc1,–,–,·,12µM,–,–
O=S1(=O)CCOCCCN1Cc1cccc(C(F)(F)F)c1,–,–,–,?,–,–
CC(C)C[C@H](NC(=O)[C@H](Cc1ccccc1)NC(=O)[C@H](Cc1ccccc1)NC(=O)[C@@H](N)CO)C(=O)N[C@@H](CCCN=C(N)N)C(=O)N[C@@H](CC(N)=O)C(=O)O,–,–,·,·,·,–
O=C(CN1C(=O)C2CC=CCC2C1=O)NCc1ccc2c(c1)OCO2 (centres undefined),–,–,–,–,?,–
CS(=O)(=O)N(CC(=O)Nc1ccc2c(c1)OCO2)c1ccc(Cl)cc1,–,116,–,–,–,36
CC1(C)CC(=O)/C(=N/Nc2ccc(Cl)cc2)CO1,–,93,–,–,–,32
Cc1ccc2nc(N3C(=O)C(O)=C(C(=O)c4ccco4)C3c3ccc(C)o3)sc2c1 (centres undefined),–,80,5.2µM,–,–,31
CCc1cc(=O)oc2cc(OCC(=O)N3CCC[C@H]3C(=O)O)ccc12,–,–,–,–,–,–
CN1C[C@@H]2C(c3ccc(C(F)(F)F)cc3)C3(c4ccc(C#N)cc4)CC2(C3)[C@H]1c1ccccc1 (some centres undefined),–,–,12µM,12µM,–,–
CC(=O)c1[nH]c(C)c(C(C)=O)c1C,·,–,?,–,–,–
O=C(Nc1ccccc1)Nc1ccc(F)c([N+](=O)[O-])c1,–,46,–,?,–,45
CC1COc2ccccc2N1S(=O)(=O)c1cc(Cl)ccc1Cl (centres undefined),–,–,–,?,–,–
O=C(O)CCCSc1ccccc1,·,·,·,·,–,·
CCn1cc(Br)c(C(=O)Nc2nccs2)n1,–,73,–,–,–,27
O=C(NCCCn1ccnc1)Nc1ccc(Cl)cc1,·,–,–,–,–,–
O=C(Nc1cccc([N+](=O)[O-])c1)Nc1ccc2c(c1)OCCO2,–,–,–,–,–,33.3
O=C(O)c1cc(N(Cc2ccccc2O)Cc2ccccc2O)ccc1O,?,–,·,·,·,–
COc1ccc(OC)c(CN2CCN(C(=O)CNC(=O)c3ccc(C(C)(C)C)cc3)CC2)c1,·,·,11.7µM,?,·,·
CSc1ccc(S(=O)(=O)NCC(=O)OCC(=O)N(C)C2CCCCC2)cc1[N+](=O)[O-],·,·,–,–,·,·
O=C(Nc1nc(-c2ccncc2)cs1)c1ccc(F)cc1,–,–,–,–,–,–
CCOc1ccc2nc(NC(=O)CN3C(=O)NC4(CCCC4)C3=O)sc2c1,·,·,–,–,·,·
C=CC[C@@H]1C=C[C@@H](O/N=C(/C)CCC(=O)OC[C@@H]2O[C@H](C#Cc3ccccc3)C=C[C@@H]2Oc2ccc(C)cc2)[C@@H](CO)O1,–[12.9 µM],·,·,·,·,·
C=CCNC(=S)Nc1ccc(Br)cc1F,–,–,–,–,–,–
